PubChem BioAssay AID1224817 (Yan Lab, Georgia Cancer Center, Augusta University, 2016)
Values joined by “and” are separate entries in the source; they are usually repeats but may differ in a detail not shown here. Equal entries are not always repeated. Out of some 2,000 compounds screened, about 25 (1%) were called active.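 The calls were made as follows: active = log2 luciferase ratio at or below -0.5849, meaning signal at two thirds of solvent-only control or lower; inactive = the rest.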 The sample as a whole holds a higher share of actives than the screen did.

Assay: inhibitors of EIF4E gene expression, primary screen, cell-based, HT1080, luciferase reporter (AID 1224817);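 also: luciferase reports endogenous eIF4E expression since it is co-expressed from the native EIF4E locus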
Conditions: HT1080 EIF4E-luc2 knock-in reporter, 16 h, at 2.5 µM, stronger effect = lower value

log2 luciferase activity ratio, active:
Cc1c2ccccc2c(CSC(=N)N)c2ccccc12 -2.19
O=C(O)Cc1c[nH]c2ccc(F)cc12 -0.736
Nc1nc(Cl)cc(NCCO)n1 -0.615
CN(CCO)Cc1ncccc1O -0.625
Oc1cccnc1CN1CCCCC1 -0.635
Cn1cnc([N+](=O)[O-])c1Sc1nc(N)nc2c1ncn2C1CC(O)C(CO)O1 (stereo not drawn) -0.645
O=C(O)CNc1ccc(C(=O)O)cc1 -0.647
Cc1ccc(C)c(C2NC(=O)c3ccccc3N2)c1 (stereo not drawn) -0.685
C[C@@H]1C(=O)C[C@H]2C(C)(C)CCC[C@]2(C)[C@@]1(O)CCc1ccoc1 -0.608
COC1/C=C\C=C(/C)C(=O)NC2=CC(=O)C(N)=C(CC(C)CC(OC)C(O)C(C)C=C(C)C1OC(N)=O)C2=O (stereo not drawn) -1.05

log2 luciferase activity ratio, inactive:
O=C(O)CC1OCC=C2C[N+]3([O-])CCC45c6ccccc6NC4C1C2CC53 (stereo not drawn) 0.195
Cc1ccc(C2(C)CC/C(=N/N=C3/CCC(C)(c4ccc(C)c(C)c4)c4cc(C)c(C)cc43)c3cc(C)c(C)cc32)cc1C (stereo not drawn) 0.135
O=C(O)C1OC1C(=O)O (stereo not drawn) -0.131
COc1nc(N)nc2c1ncn2C1CC(O)C(CO)O1 (stereo not drawn) 0.0307
Cc1ncc(COP(=O)(O)O)c(C)c1O 0.148
NNC(=O)C(O)C(O)C(=O)NN (stereo not drawn) 0.225
COc1ccc(C[N+](C)(C)N)cc1OC -0.225
O=[N+]([O-])c1cc(Cl)cc2c1nc(NCCO)c1ccccc12 0.0337
CN(C)Cc1c[nH]c2nc[nH]c(=O)c12 0.205
NC(N)=NC(N)=Nc1ccc(S(N)(=O)=O)cc1 -0.0076
O=S(=O)(O)C(c1ccccc1)C(O)c1ccccc1 (stereo not drawn) -0.161
COc1ccc2nc3cc(Cl)ccc3c(Nc3ccc(O)c(CN4CCN(C)CC4)c3)c2c1 0.0343
CN(C)CCCNc1cc(O)c2c(c1O)C(=O)c1ccccc1C2=O 1.39
Cc1cc(N2CCOCC2)nc2ccc(Cc3ccc4nc(N5CCOCC5)cc(C)c4c3)cc12 0.197
O=C(Nc1ccc(Nc2ccc3c(c2)C(=O)c2ccccc2C3=O)c2c1C(=O)c1ccccc1C2=O)c1ccccc1 0.326
CCCCSCc1nc2nc(Cl)c(Cl)nc2[nH]1 -0.0768
OC1(c2ccccc2)c2ccccc2NC2=NCCN21 (stereo not drawn) 0.416
NC(CCCCO)C(=O)O (stereo not drawn) 0.0343
O=P(O)(CCP(=O)(O)c1ccccc1)c1ccccc1 0.225
O=C(O)c1ccc(C(=O)O)c(C(=O)O)c1.[NH-]C1CCCCC1[NH-].[Pt+2] 0.127
O=C(O)C(=O)/C=C(\O)c1ccc(Br)cc1 -0.065
CN(C)CCN(c1ccccn1)c1ccccn1 -0.0299
CC(=O)CC(=O)Nc1ccc2ccccc2c1 0.376
NC(N)=N/N=C/c1ccc(O)c(C(=O)O)c1 0.267
C=C1C(=O)O[C@H]2[C@H]1[C@H](OC(=O)/C(C)=C\C)CC(=C)[C@@H]1[C@H](O)[C@H]3O[C@@]3(C)[C@@]12O 0.0107
CC1=C2[C@H]3OC(=O)[C@@H](C)[C@@H]3CC[C@@]2(C)C=C/C1=N\O -0.026
NC(Cc1nn[nH]n1)C(=O)O (stereo not drawn) -0.174
O=C(O)/C(=C/c1ccccc1)c1ccccc1 -0.172
CCCCCC[C@H]([C@H](C)O)n1cnc2c(N)ncnc21 -0.0979
O=C(O)C1C(C(=O)O)C(C(=O)O)C1C(=O)O (stereo not drawn) -0.115
C/C(=N\NC(=O)c1ccncc1)c1ccccc1Cl 0.497
NCCN1C(=O)c2ccccc2C1(O)c1ccc(Cl)cc1 (stereo not drawn) 0.275
Cc1nn(-c2ccc(S(=O)(=O)[O-])cc2)c([O-])c1N=[N+](C)c1ccc(-c2ccc(N=Nc3ccc4c(S(=O)(=O)[O-])cc(S(=O)(=O)[O-])c(N)c4c3[O-])c([O-])c2)cc1[O-].[Cu+2].[Cu+2].[Na+] 0.162
CC(C)Cn1cnc2c(Sc3c([N+](=O)[O-])ncn3C)nc(N)nc21 -0.473
CC1CN(CCO)CCN1c1ccccc1 (stereo not drawn) 0.393
Cc1ncc(CSC(=N)N)n1Cc1ccccc1 0.207
O=C(O)CNC(=O)C1NC(C(F)(F)F)(C(F)(F)F)OC1(C(F)(F)F)C(F)(F)F (stereo not drawn) 0.305
O=C(O)/C(=C\c1ccc(O)cc1)c1cccc2ccccc12 -0.199
Cc1ccn2c(CCc3nnc4cc(C)ccn34)nnc2c1 -0.0744
COC(=O)[C@]1(C)CCC[C@]2(C)C3=CC(=O)[C@@]4(C(C)C)O[C@H]4[C@]3(O)CC[C@@H]12 -0.359
O=C(O)Cc1c(O)ccc2ccccc12 -0.364
NC(=O)/C(=C\c1ccncc1)c1cccc2ccccc12 -0.0804
C[C@@H]1C[C@H]2[C@@H]3CCC4=CC(=O)C=C[C@]4(C)[C@@]3(Cl)[C@@H](Cl)C[C@]2(C)[C@@]1(O)C(=O)COP(=O)(O)O 0.28
CN(C)CC(O)c1ccc(Cl)c2ccccc12 (stereo not drawn) -0.0364
NNC(=O)CCc1ccc2ccc3ccccc3c2c1 -0.0063
Cc1cc(=Nc2ccc3c(c2)c(N)cc(C)[n+]3C)nc(N)n1C -0.0953
O=C(CSc1nc2ccccc2s1)c1sc2sc3ccccc3[n+]2c1[O-] 0.244
OCCN(CO)CO -0.297
CC(C)C(Nc1ncnc2nc[nH]c12)C(=O)O (stereo not drawn) 0.37
CN(C)CCCn1c2c3ccccc3ccc2c2oc(=O)c3ccccc3c21 -0.461
Cc1c(-c2nc(N)nc(C3CC3)c2C)nc(N)nc1C1CC1 -0.199
N[C@H](C(=O)O)[C@H]1ON=C(Cl)[C@@H]1O -0.333
COc1cc2c(cc1OC)C(CCN)=NCC2 -0.216
Nc1ccc(N=Nc2ccc(-c3ccc(O)cc3)cc2)c2ccc(S(=O)(=O)O)cc12 0.247
N=C1C(O)C2(I)c3ccccc3N3C(=N)C(O)C4c5ccccc5N1C4C32 (stereo not drawn) 0.988
CC1(C)CC23C4COC(=O)C2CCC1C3CC4=O (stereo not drawn) 0.113
Cc1ccc2nc(-c3ccc(NC(=O)c4ccc(N)cc4)c(S(=O)(=O)O)c3)sc2c1 0.394
C=C1C(=O)OC2C1C(OC(=O)/C(C)=C/COC(C)=O)CC1(CO1)C1C(O)C=C(C)C21 (stereo not drawn) -0.477
CCCCN(c1ccccc1)c1ncnc2c1cnn2C -0.0702
OCC1OC(n2cnc3c(/C=C(/O)c4ccccc4)ncnc32)C(O)C1O (stereo not drawn) 1.58
OC(c1cc(C23CC4CC(CC(C4)C2)C3)nc2c(Cl)cc(Cl)cc12)C1CCCCN1 (stereo not drawn) 0.104
C/C=C/c1cc2c(c(=O)o1)C(=O)[C@@H](O)[C@H](C)O2 0.166
O=C(O)c1cc(=O)[nH]c(=S)[nH]1 0.238
COc1cccc2[nH]c(-c3ccccn3)nc12 1.75
C[N+](C)(C)/N=C/c1ccc(O)c(O)c1 -0.303
N=C(N)SCc1cccc2c(=O)cc(-c3ccccc3)oc12 -0.583
Cc1cc(=O)oc2c(OS(C)(=O)=O)c(OS(C)(=O)=O)ccc12 0.0541
CC1/C=C/C=C/CC/C=C/C=C/C=C/C=C/C(OC2OC(C)C(O)C(N)C2O)CC2OC(CC(O)C(O)CCC(O)CC(O)CC(O)CC(=O)OC(C)C(C)C1O)CC(O)C2C(=O)O (stereo not drawn) -0.0951 and -0.0559
O=S1(=O)C(c2ccccc2)C(N2CCCCC2)C1C1CC2c3ccccc3C1c1ccccc12 (stereo not drawn) 0.456
Cc1cc(N=Cc2c(CO)cnc(C)c2O)c(N=Cc2c(CO)cnc(C)c2O)cc1C.[Zn] 0.374
O=C(O)C(O)C(O)C(O)C(=O)CO (stereo not drawn) -0.272
O=C1Nc2ccccc2/C1=N\[O-].O=C1Nc2ccccc2/C1=N\[O-].[Cu+2] 0.0071
O=C(O)c1ccc(NS(=O)(=O)Cc2ccccc2)cc1 0.0192
CN1CC(c2ccccc2)C(O)(C2(c3ccccc3)CN(C)CC(c3ccccc3)C2=O)C(c2ccccc2)C1 (stereo not drawn) -0.0781
O=c1ccc2nc3ccc(O)cc3oc-2c1 -0.212
CC(=O)Nc1cc(CN2CCCCC2)c(O)c2ncccc12 -0.0787
CC[C@@H]1CN(C)[C@H]2Cc3c([nH]c4ccccc34)C(=O)C[C@H]1C2C(=O)OC (stereo partly drawn) -0.243
CC(CSC(=N)N)C(N)=O (stereo not drawn) 0.0537
Cc1ccccc1C(=N)c1ccccc1Cc1cccc2ccccc12 0.0556
O=C(N/N=C/c1ccc2c(c1)CCC2)c1ccccc1O 0.157
NCCSCCC(=O)O -0.0504
CC[C@]12CCCN3CCc4c(n(c5ccccc45)C(=O)C1)[C@@H]32 -0.317
NCCSc1nc(-c2ccccc2)c(-c2ccccc2)o1 -0.0133
